Data on eight molecules can be found in PubChem BioAssay.

Active and inactive are the calls of the source. Unless noted, no rule for the calls is given here.

Assay [1] can be described thus: A549 cell viability effects, profiling panel, calcein-AM fluorescence, 48 h, basal (AID 1162). Also: test concentration not given here. The conditions noted are these: higher = more signal.
Assay [2] in a line: adipocyte viability effects, profiling panel, cell-based, 3T3-L1 adipocytes, calcein-AM fluorescence, 48 h, basal (AID 1163). Also: test concentration not given here. Particulars: 3T3-L1 adipocytes viability, higher = more signal.
A short description of assay [3]: HepG2 cell viability effects, profiling panel, calcein-AM fluorescence, 48 h, basal (AID 1164). Also: test concentration not given here. Particulars: higher = more signal.
A short description of assay [4]: MM1S cell viability effects, profiling panel, calcein-AM fluorescence, 48 h, basal (AID 1165).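 Also: viability of MM1S multiple myeloma cells under basal unstimulated conditions; test concentration not given here.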 The conditions noted are these: higher = more signal.
Assay [5] can be described thus: basal RPMI8226 viability, no added stimulus, profiling panel, cell-based, calcein-AM fluorescence, 48 h, PK04 Diversity Set (AID 1166).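 Also: cells grown under basal conditions without added stimulus; test concentration not given here.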 The conditions noted are these: higher = more signal; RPMI8226 myeloma viability, calcein-AM fluorescence, 48 h unless noted.
The nature of assay [6]: basal HepG2 mitochondrial membrane potential changes, profiling panel, cell-based, JC-1 fluorescence, 24 h, 100 nL compound (AID 1167). Also: test concentration not given here. The conditions noted are these: higher = more signal.
Assay [7] is described as follows: basal 3T3-L1 adipocyte mitochondrial potential changes, profiling panel, cell-based, JC-1 fluorescence, 3T3-L1 adipocytes, 24 h, 100 nL compound (AID 1168). Also: test concentration not given here. Particulars: JC-1 mitochondrial fluorescence; higher = more signal, called active from +8 up or from −8 down unless noted.
Assay [8] in a line: basal RPMI8226 mitochondrial membrane potential changes, profiling panel, cell-based, JC-1 fluorescence, 24 h, 100 nL compound (AID 1169). Also: test concentration not given here. The conditions noted are these: higher = more signal; RPMI8226 myeloma, JC-1 mitochondrial potential fluorescence, 24 h unless noted.
Assay [9] in a line: basal MM1S mitochondrial membrane potential changes, profiling panel, cell-based, JC-1 fluorescence, 24 h, 100 nL compound (AID 1170). Also: test concentration not given here. Particulars: higher = more signal.
Assay [10] is described as follows: A549 lung cancer cell viability effects, profiling panel, resazurin fluorescence, 24 h, PK04 Diversity Set (AID 1171). Also: test concentration not given here. Particulars: higher = more signal, called active from +8 up or from −8 down unless noted. On the technique in general: The colour change of resazurin is a common sign of viable cells or microbes.
Assay [11] in a line: HepG2 liver cancer cell viability effects, profiling panel, resazurin fluorescence, 24 h, PK04 Diversity Set (AID 1172). Also: test concentration not given here. The conditions noted are these: higher = more signal.
Assay [12] is described as follows: basal S. cerevisiae growth modulation, no modifier, primary screen, OD600, strain BY4716, 24 h, basal condition (AID 1173). Particulars: OD600, 24 h; higher = more signal, called active from +8 up or from −8 down unless noted.
The nature of assay [13]: MM1S myeloma cell viability, profiling panel, resazurin fluorescence, basal, 24 h, PK04 Diversity Set (AID 1174).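 Also: MM1S multiple myeloma cell line; test concentration not given here.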 The conditions noted are these: higher = more signal, called active from +8 up or from −8 down unless noted.
For assay [14], the target named is Dihydroorotate dehydrogenase (quinone), mitochondrial (Plasmodium falciparum (isolate 3D7)) (UniProt Q08210). The assay can be described thus: PfDHODH enzyme inhibitors, primary screen, biochemical, C-terminal His tag, absorbance 600 nm (AID 1175).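 Also: recombinant parasite enzyme with a five histidine tag at its C terminus; test concentration not given here.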 Particulars: DCIP absorbance 600 nm; higher = more signal, called active from +8 up or from −8 down unless noted.
Assay [15] is described as follows: P. aeruginosa biofilm formation inhibitors, primary screen, strain PAO1, LB-PBS medium, absorbance 600 nm (AID 1176). Also: test concentration not given here. The conditions noted are these: P. aeruginosa PAO1 growth/biofilm, A600, 12 h; higher = more signal.
A short description of assay [16]: S. cerevisiae RM11-1a growth modifiers, primary screen, strain RM11-1a, OD600, basal, 24 h (AID 1177).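 Also: cultures grown under basal conditions with no added stressor; test concentration not given here.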 The conditions noted are these: OD600, 24 h; higher = more signal, called active from +8 up or from −8 down unless noted.
Assay [17] in a line: E. coli acrAB mutant growth effects, primary screen, E. coli filamentation inducers, strain DRC39, OD650, 24 h (AID 1178).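 Also: growth measured as culture turbidity by optical density at 650 nm; test concentration not given here.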 The conditions noted are these: higher = more signal, called active from +8 up or from −8 down unless noted.
The nature of assay [18]: E. coli acrAB mutant growth effects, primary screen, E. coli filamentation inducers, strain DRC39, OD650, 48 h (AID 1179).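 Also: screen aims at cell division blockers that make cells filament.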 The conditions noted are these: E. coli DRC39 delta-acrAB growth, higher = more signal, called active from +8 up or from −8 down unless noted.
A short description of assay [19]: RPMI8226 myeloma cell viability, profiling panel, resazurin fluorescence, basal, 24 h, PK04 Diversity Set (AID 1180).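 Also: RPMI8826 multiple myeloma cell line at 5000 cells per well; test concentration not given here.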 The conditions noted are these: higher = more signal; RPMI8226 viability, resazurin fluorescence, 24 h unless noted.
Assay [20] has as its target E3 ubiquitin-protein ligase XIAP (Homo sapiens) (UniProt P98170). Nature of the assay: XIAP binders, primary screen, biophysical, small-molecule microarray, fluorescence 635 nm (AID 1181).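 Also: score merges 667 nm emission and signal to noise over triplicate slides.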 The conditions noted are these: small-molecule microarray binding, higher = more signal.

Sequence of E3 ubiquitin-protein ligase XIAP (Homo sapiens) (P98170 whole entry, looked up): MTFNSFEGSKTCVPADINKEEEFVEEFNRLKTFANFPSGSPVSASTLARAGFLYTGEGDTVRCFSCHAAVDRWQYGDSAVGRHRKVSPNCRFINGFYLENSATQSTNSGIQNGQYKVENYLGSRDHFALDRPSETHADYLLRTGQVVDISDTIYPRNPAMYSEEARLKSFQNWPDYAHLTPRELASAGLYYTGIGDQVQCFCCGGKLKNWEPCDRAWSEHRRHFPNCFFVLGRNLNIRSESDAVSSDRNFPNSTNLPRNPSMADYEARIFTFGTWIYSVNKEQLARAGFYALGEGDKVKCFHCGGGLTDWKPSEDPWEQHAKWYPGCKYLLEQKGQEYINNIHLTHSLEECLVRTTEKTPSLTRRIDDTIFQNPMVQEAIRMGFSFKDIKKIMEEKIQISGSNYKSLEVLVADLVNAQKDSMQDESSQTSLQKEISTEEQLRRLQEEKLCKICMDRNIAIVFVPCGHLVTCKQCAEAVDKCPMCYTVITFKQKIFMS
Sequence of Dihydroorotate dehydrogenase (quinone), mitochondrial (Plasmodium falciparum (isolate 3D7)) (Q08210 whole entry, looked up): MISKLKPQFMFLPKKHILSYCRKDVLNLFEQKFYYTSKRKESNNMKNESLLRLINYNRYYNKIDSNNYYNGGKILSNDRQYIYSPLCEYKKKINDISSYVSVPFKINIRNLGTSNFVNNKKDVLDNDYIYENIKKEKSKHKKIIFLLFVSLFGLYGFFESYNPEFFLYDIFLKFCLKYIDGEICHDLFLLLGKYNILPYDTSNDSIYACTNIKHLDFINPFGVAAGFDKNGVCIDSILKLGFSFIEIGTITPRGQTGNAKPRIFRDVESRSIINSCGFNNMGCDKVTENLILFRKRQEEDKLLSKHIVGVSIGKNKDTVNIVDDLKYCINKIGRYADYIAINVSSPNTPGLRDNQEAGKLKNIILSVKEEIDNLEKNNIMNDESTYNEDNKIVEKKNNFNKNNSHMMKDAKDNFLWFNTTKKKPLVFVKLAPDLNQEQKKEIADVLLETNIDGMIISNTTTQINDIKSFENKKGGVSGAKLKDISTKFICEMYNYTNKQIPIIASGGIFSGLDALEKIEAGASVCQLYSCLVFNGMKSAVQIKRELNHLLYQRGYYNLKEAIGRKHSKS

As to `COC(=O)NCC=Cc1nc(CCC=CC(=O)O[C@H]2CC3CC(=O)O[C@@H](C=CCC(C)C)C[C@@H]4CC[C@H](C)[C@@H](C[C@@H](OC)C[C@H](C2)O3)O4)co1`, the z-score in assay [1] is -1.61; in assay [2], -0.804; in assay [3], -1.29; in assay [4], -2.61; in assay [5], -2.97; in [6], 0.49. Moreover, the z-score is 0.249 (inactive) in assay [7]; -0.908 in [8]; -2.54 in assay [9]; -4.04 (inactive) in assay [10]; -1.05 in assay [11]; -1.03 (inactive) in [12]. Besides, the z-score was -2.04 (inactive) in assay [13]; 0.168 (inactive) in assay [15]; -0.659 (inactive) in assay [16]; 0.523 (inactive) in assay [17]; 0.666 (inactive) in assay [18]; -1.95 in [19]. Moreover, the composite z-score in assay [14] was -0.646 (inactive); in assay [20], -0.102.

Regarding `COc1cc2c(cc1O)C(C)N(C)CC2` (stereo not given), the z-score in [1] is 1.22; in assay [2] it was 1.01; in assay [3] it was 0.262; in assay [4] it was -0.853; in [5], 0.456; in assay [6], 0.0836. The z-score is 1.27 (inactive) in [7]; -0.663 in assay [8]; 1.07 in assay [9]; 0.115 (inactive) in [10]; -0.454 in assay [11]; -0.709 (inactive) in [12]. The z-score in assay [13] was 0.412 (inactive); in assay [15], -0.227 (inactive); in assay [16], -0.448 (inactive); in assay [17], 0.516 (inactive); in [18], -0.385 (inactive); in assay [19] it was 0.566. In addition, the composite z-score in assay [14] was -3.68 (inactive); in assay [20], -0.184.

Consider `O=P(c1ccccc1)(c1ccccc1)N1CC2(CC2)CC(O)(c2ccccc2)C1` (stereo not given), for which the z-score is -1.76 in assay [1]; -0.388 in assay [2]; -1.15 in assay [3]; -0.183 in [4]; -0.475 in [5]; -0.846 in [6]. Besides, the z-score is -0.654 (inactive) in assay [7]; 0.232 in assay [8]; -0.372 in assay [9]; -0.488 (inactive) in assay [10]; -0.561 in assay [11]; 0.12 (inactive) in assay [12]. Besides, the z-score in assay [13] was -1.03 (inactive); in [15] it was 0.315 (inactive); in assay [16], 0.445 (inactive); in assay [17] it was -0.32 (inactive); in [18], 0.158 (inactive); in assay [19], -1.22. The composite z-score in [14] was -0.001 (inactive); in assay [20] it was 0.143.

On to `CCCc1cc2c(n1Cc1cccc(Cl)c1)C(C)C1CN(C(=O)c3ccccc3)C(C)(C(=O)OC)C21` (stereo not given), for which the z-score in assay [1] was -1.22; in assay [2], -0.278; in assay [3], 0.101; in [4] it was -2.71; in assay [5], -4.69; in assay [6], 1.4. Besides, the z-score is -1.82 (inactive) in [7]; -0.795 in assay [8]; -1.61 in assay [9]; -0.474 (inactive) in assay [10]; -1.04 in assay [11]; 0.773 (inactive) in assay [12]. Besides, the z-score is -1.7 (inactive) in assay [13]; 0.619 (inactive) in assay [15]; 0.616 (inactive) in assay [16]; -0.423 (inactive) in assay [17]; -0.0676 (inactive) in assay [18]; -1.56 in assay [19]. Moreover, the composite z-score is -0.403 (inactive) in assay [14] and 0.621 in assay [20].

On to `CN1CCC(c2ccc(CO)cc2)=CC1C1CC1` (stereo not given), for which the z-score in assay [1] is 0.169; in [2], -0.228; in assay [3], 0.061; in assay [4], -1.25; in assay [5] it was 0.0447; in [6] it was -0.851. Further, the z-score in assay [7] is -0.625 (inactive); in assay [8] it was 0.604; in assay [9] it was -0.409; in assay [10], -0.374 (inactive); in assay [11], -0.777; in assay [12], 0.574 (inactive). For the same molecule, the z-score was -0.55 (inactive) in [13]; -0.247 (inactive) in assay [15]; -0.123 (inactive) in assay [16]; 0.501 (inactive) in assay [17]; 0.389 (inactive) in [18]; -0.869 in [19]. The results for the composite z-score in assay [14] and in assay [20] were -0.54 (inactive) and 0.284, respectively.

On to `CN1CCc2nc(CO)c(CO)cc2C1`, for which the z-score in [1] was 1.18; in assay [2], 0.593; in [3] it was 0.0749; in [4], -1.02; in assay [5], 0.672; in [6], 0.302. Moreover, the z-score in [7] is -0.23 (inactive); in [8] it was 0.38; in assay [9], 1.04; in [10], 0.515 (inactive); in assay [11], 0.328; in [12], 1.31 (inactive). For the same molecule, the z-score in assay [13] is 0.692 (inactive); in [15] it was -0.188 (inactive); in [16], 1.18 (inactive); in [17], 0.0008 (inactive); in assay [18], -0.019 (inactive); in assay [19], 1.42. For the same molecule, the figures for the composite z-score in assay [14] and in assay [20] were 0.693 (inactive) and -0.144, respectively.

With `COC(=O)[C@@]1(Cc2ccc(F)cc2)[C@H]2c3cc(C(=O)N(C)C)[nH]c3C[C@H]2CN1C(=O)c1ccccc1`, the z-score in [1] was -0.632; in assay [2], -0.597; in assay [3], 0.337; in [4], 0.334; in [5], -0.425 [setting not given]; in assay [6] it was 0.174. Besides, the z-score is 0.0376 [setting not given] (inactive) in assay [7]; -0.101 [setting not given] in assay [8]; -0.872 in [9]; -0.868 [setting not given] (inactive) in assay [10]; -1.3 in assay [11]; 1.11 [setting not given] (inactive) in assay [12]. Moreover, the z-score is -0.811 [setting not given] (inactive) in [13]; 0.191 (inactive) in [15]; 1.09 [setting not given] (inactive) in assay [16]; -0.119 [setting not given] (inactive) in assay [17]; 0.169 [E. coli growth] (inactive) in assay [18]; -0.487 [setting not given] in assay [19]. In addition, the composite z-score in assay [14] was 0.25 [setting not given] (inactive); in assay [20] it was 0.0546.

Turning to `c1ccc(-c2cc3c(nc2-c2ccccc2)CCNC3)cc1`, the z-score in assay [1] is 0.765; in [2] it was -0.106; in assay [3], 0.246; in [4] it was 0.195; in assay [5] it was 0.145; in assay [6] it was 0.506. Also, the z-score in [7] was -0.239 (inactive); in [8], 0.179; in [9], -0.0254; in assay [10], 0.983 (inactive); in assay [11], 0.469; in [12], -0.0743 (inactive). The z-score in assay [13] is 0.526 (inactive); in assay [15], -0.0933 (inactive); in assay [16], 1.36 (inactive); in [17] it was 0.306 (inactive); in [18], -0.29 (inactive); in assay [19], 0.938. Also, the values for the composite z-score in assay [14] and in [20] were 1.07 (inactive) and -0.0344, respectively.
